Sfp inh: inhibitors of Bacillus subtilis Sfp phosphopantetheinyl transferase | Q9F4F7 | Biochemical Sfp PPTase activity, qHTS | Potency, µM, inactives show largest response in the series, negative = inhibition, hits mostly inhibitors | 3.5% of 310,000 active;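 note: the enzyme is Sfp with the accession as filed and its product quenches rhodamine fluorescence; potency is the fitted concentration of half-maximal effect; 0% = enzyme reaction without inhibitor and -100% = no enzyme wells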
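Sfp 15 nM + cpd, 15 min RT; start w/ rhodamine-CoA 5 uM, BHQ-2-YbbR 12.5 uM (final); 50 mM Hepes pH 7.6, 10 mM MgCl2, 0.01% NP-40, 0.01% BSA; read 525/598 nm at 0 and 30 min.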
Epigenetic reg: regulators of epigenetic silencing causing reporter derepression in mouse cells. Potency, µM (top dose mostly 53.9 µM), inactives show at the top dose GFP activation, actives largely listed as activators. AID 1865. murine LDR cells, GFP reporter derepression, 30 h. 0.2% of 280,000 active; note: potency is the fitted concentration of half-maximal effect; % of control where 0% means no effect; nearly all actives have a fitted effect of over 60% in size
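Murine LDR cells bearing a silenced CMV-driven GFP reporter were exposed to compound for 30 h at 37 C. After PBS washes, GFP-positive cells (20-120 um objects) counted by laser-scanning microplate cytometry.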
GCN5L2 inh-1: inhibitors of human GCN5L2 histone acetyltransferase; Q92830; GCN5L2 HAT assay, ThioGlo1 CoA-SH fluorescence; Potency, µM (doses to about 58.9 µM), without a hit: top-dose activity change, negative = inhibition, hits mostly inhibitors; 0.21% of 390,000 active; AID 504327; note: potency is the fitted concentration of half-maximal effect; % is set by controls: 0 for no effect and ±100 for the full control effect
Target sequence (Q92830 whole entry, looked up): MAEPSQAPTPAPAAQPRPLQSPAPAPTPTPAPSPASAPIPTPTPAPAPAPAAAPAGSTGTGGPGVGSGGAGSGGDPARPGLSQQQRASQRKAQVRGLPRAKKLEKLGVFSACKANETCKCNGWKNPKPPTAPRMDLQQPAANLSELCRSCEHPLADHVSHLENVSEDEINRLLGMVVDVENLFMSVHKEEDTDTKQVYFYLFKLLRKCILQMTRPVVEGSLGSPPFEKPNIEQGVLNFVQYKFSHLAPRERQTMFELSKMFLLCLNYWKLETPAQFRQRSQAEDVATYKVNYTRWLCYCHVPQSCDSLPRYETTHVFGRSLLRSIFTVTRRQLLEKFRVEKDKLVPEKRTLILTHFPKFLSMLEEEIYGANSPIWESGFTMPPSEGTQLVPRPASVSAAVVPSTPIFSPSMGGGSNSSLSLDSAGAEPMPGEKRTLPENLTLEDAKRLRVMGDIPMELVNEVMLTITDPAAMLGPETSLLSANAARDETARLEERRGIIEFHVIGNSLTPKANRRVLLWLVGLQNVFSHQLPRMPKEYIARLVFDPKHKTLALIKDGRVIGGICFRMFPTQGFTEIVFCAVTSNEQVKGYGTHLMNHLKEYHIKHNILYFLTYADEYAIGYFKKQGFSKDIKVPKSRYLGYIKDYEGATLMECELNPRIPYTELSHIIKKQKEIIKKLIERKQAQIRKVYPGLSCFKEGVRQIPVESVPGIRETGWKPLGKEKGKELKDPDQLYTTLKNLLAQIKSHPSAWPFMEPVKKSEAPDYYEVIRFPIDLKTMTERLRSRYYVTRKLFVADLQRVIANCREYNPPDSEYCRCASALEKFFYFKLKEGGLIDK
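Preincubate 20nM GCN5L2 with compound 15 min, RT → add 50uM ThioGlo1 + 75uM H3(1-25) + 70uM acetyl-CoA → read fluorescence 0 and 20 min. Primary qHTS; fluorescent artifacts likely.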
NPSR antag: blocks cAMP signaling of the human neuropeptide S receptor. Q6W5P4. CHO-NPSR cells, cAMP TR-FRET, antagonist mode. Potency, µM (series often up to 38.3 µM), for inactives: at the highest dose activity change, negative = inhibition, actives largely listed as inhibitors. 1% of 220,000 active. AID 1461; note: potency is the fitted concentration of half-maximal effect; % is set by controls: 0 for no effect and ±100 for the full control effect; nearly all actives have a fitted effect of over 50% in size
JMJD2E inh: JMJD2E (human) inhibition | B2RXH2 | JMJD2E catalytic domain, FDH-coupled NADH fluorescence (FDH is formaldehyde dehydrogenase) | Potency, µM (titrated, usually from 57.1 µM), for the others: top-dose activity change, negative = inhibition, most hits filed as inhibitors | 1.6% of 230,000 active; active = well fitted inhibition curve with a large enough effect, not every such curve was filed as active; inconclusive = small, poorly fitted or top-dose-only effect, or another doubt; inactive = no such curve, though single readings can be large or run the other way;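 note: potency is the fitted concentration of half-maximal effect; 0% = wells with enzyme and -100% = buffer wells without enzyme; nearly all actives have a fitted effect of over 50% in size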
IMPase Li cell: IMPase inhibition in cells with lithium potentiation; CHO-M1 cells, IP1 TR-FRET (IP-One), carbachol + lithium; Potency, µM (top dose mostly 59.4 µM), for inactives: top-dose activity, negative = IMPase inhibition, usual class: inhibitors; 0.35% of 210,000 active;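 note: IP1 builds up when IMPase is blocked and the TR-FRET signal falls; potency is the fitted concentration of half-maximal effect; plate controls were basal vehicle for no effect and high inhibitor control for full effect; nearly all actives have a fitted effect of over 50% in size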
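Concentration–response in CHO-M1 cells, lithium-potentiated; 30 min at 37C. IP1 detected by competitive TR-FRET after 10 min lysis at RT. Hill-fitted AC50.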
GCN5L2 inh-2: human KAT2A HAT inhibition, hit confirmation | shares compounds with GCN5L2 inh-1 | GCN5L2 HAT, ThioGlo1 CoA fluorescence, 20 min | Potency, µM, most hits filed as inhibitors | 70% of 140 active
Numbers without * were called inactive; u = inconclusive; x = no result shown; [ ] = remark or other dose. An excerpt weighted towards active compounds, which were near 3.6% of everything screened. Unless noted, calls come from the whole dose curve; as a rule, active = well fitted curve in the direction sought with a large enough effect; inconclusive = small, poorly fitted or top-dose-only effect, or another doubt; inactive = no such curve, though single readings can be large; an effect the other way counts as inactive or inconclusive.

SMILES | Sfp inh | Epigenetic reg | GCN5L2 inh-1 | NPSR antag | JMJD2E inh | IMPase Li cell | GCN5L2 inh-2
C=CCn1c(SCC(=O)NCC2CCCO2)nc2scc(-c3ccccc3)c2c1=O (centres undefined) | 11.4% | x | -0.5% | x | x | x | x
CC(=O)OCC(NC(=O)C(COCc1ccccc1)NC(=O)OC(C)(C)C)C1OC(n2cc(F)c(=O)[nH]c2=O)C(OC(C)=O)C1OC(C)=O (centres undefined) | 8.8% | x | x | x | x | x | x
CS(=O)(=O)c1ccc(CNC(=O)[C@H]2C[C@@H]2[C@H](NP(=O)(c2ccccc2)c2ccccc2)c2ccccc2)cc1 | 20.5% | 5.4% | x | x | 3.9% | -5.8% | x
CCN(CC)C(=O)COC(=O)c1cc(-c2ccco2)nc2ccccc12 | -7.9% | 0.4% | u | -41.7% | u | 6.2% | 32.4*
COc1cc(CCc2ccccc2)c(C(=O)O)c(O)c1C/C=C(/C)CCC=C(C)C | x | x | 14.1µM* | x | x | x | 11.5*
CC(=O)N1c2ccccc2[C@@H](C)[C@@H]1C | x | x | -2.9% | x | x | x | x
CC(=O)N1c2ccccc2C2(O)N=C(C)SC12 (centres undefined) | -94.9% | -3.5% | 7.94µM* | 0.3% | -14.0% | 53.9% | 9.13*
O=S(=O)(Oc1ccc(Cl)cc1)c1ccccc1 | 2.7% | x | 0.0% | x | x | x | x
CSS(=O)(=O)c1cccc2cccnc12 | 20µM* | 0.1% | 8.91µM* | -18.7% | 2.51µM* | x | 5.76*
CCCn1c(=N)n(CC(O)c2ccco2)c2ccccc21 (centres undefined) | 8.1% | -1.2% | -0.1% | 0.2%[46.1 µM] | -1.1% | 10.2%[38.3 µM] | x
Cc1ccc(S(=O)(=O)N2[C@@H](c3ccc(C(C)(C)C)cc3)C(C(=O)O)=CC[C@H]2c2cccs2)cc1 | x | x | -22.8% | x | x | x | x
O=C(c1ccccc1[N+](=O)[O-])n1cnc2ccccc21 | 10.1% | 12.0% | 0.7% | 22.1% | 6.1% | 1.4% | x
COc1cccc(CNCCSc2nnnn2C)c1OCc1ccc(Cl)cc1 | x | -0.2% | -2.9% | x | x | x | x
COC(=O)c1scc2c(=O)cc(C(F)(F)F)[nH]c12 | u | -2.4% | 22.4µM* | 8.0%[7.67 µM] | u | x | 36.3*
Cc1ccc2c(c1C)NC(C(=O)O)C1CC=CC21 (centres undefined) | 44.7µM* | -0.8% | 22.4µM* | -1.0%[46.1 µM] | 20µM* | -11.7%[38.3 µM] | 14.5*
COC(=O)c1sccc1NC(=O)CC1C(=O)NCCN1C(=O)c1c(F)cccc1Cl (centres undefined) | -1.9% | -1.4% | u | 6.7%[7.67 µM] | 9.1% | x | u
Cn1c(-n2cccc2)c(-c2c(-c3ccc(F)cc3)[nH]c3c2c(=O)n(C)c(=O)n3C)c(=O)n(C)c1=O | x | -1.6% | -7.5% | x | x | x | x
N#C/C(=C\c1cccs1)C(=O)c1ccccc1Cl | 28.2µM* | u | u | 41.5% | u | x | u
CCC(C)Sc1ccc(-c2nc3ccccn3c2NCc2ccccc2)cc1OC (centres undefined) | x | x | 22.4µM* | x | x | x | u
O=C(O)c1ccc(-n2cccc2/C=C2/NC(=O)N(c3cccc(Cl)c3)C2=O)cc1 | u | 1.1% | u | -25.5% | -19.9% | 13.6% | u
CCc1ccc([C@@H]2CC=C(C(=O)O)[C@H](c3ccc(C(C)(C)C)cc3)N2S(=O)(=O)c2ccc(C)cc2)cc1 | x | x | 17.8µM* | x | x | x | 18.2*
CCOc1cc(/C=C2\CCCc3c2nc2ccccc2c3C(=O)O)ccc1OC | 10µM* | x | 25.1µM* | x | x | x | u
C=CCOC(=O)N[C@@H](CC(C)C)/C(C(=O)OC)=C(\C)NCc1ccccc1 | -9.0% | 0.8% | x | x | 3.9% | 26.0% | x
C=Cc1ccc(Cn2c(=O)cc(C)c3c(C)nn(C)c32)cc1 | x | 0.0% | 10.6% | x | x | x | x
O=C(c1ccc(F)cc1)n1nc(-c2cccnc2)nc1NCc1ccc(F)cc1 | x | -1.9% | -5.8% | x | x | x | x
SMILES | Sfp inh | Epigenetic reg | GCN5L2 inh-1 | NPSR antag | JMJD2E inh | IMPase Li cell | GCN5L2 inh-2
CCSc1ccccc1C(=O)Nc1ccc(S(=O)(=O)NC(C)=O)cc1 | 25.1µM* | -5.7% | 17.8µM* | -7.8% | 2.1% | -0.3% | u
O=C(Cc1ccccc1)N(Cc1cccnc1)c1nc2c(F)cc(F)cc2s1 | x | 1.9% | -8.8% | x | x | x | x
Cc1ccc(CNC(=O)Cn2ccn(-c3ccc(C)c(C)c3)c(=O)c2=O)cc1 | x | 0.0% | -6.5% | x | x | x | x
COCCCn1c(=S)[nH]c2ccc(N3CCOCC3)cc2c1=O | -8.1% | 0.0% | u | -13.2%[46.1 µM] | u | -19.1% | 32.4*
CCOC(=O)c1c(NC(=O)CC)sc(C(=O)NC2CCCC2)c1C | -0.9% | x | -1.1% | x | x | x | x
COc1ccc2oc(=O)c(-c3csc(-c4ccc(Br)cc4)n3)cc2c1 | x | -1.3% | -12.0% | x | x | x | x
CNC(=O)NC(=O)C(C)OC(=O)c1c2c(nc3ccccc13)/C(=C/c1cccs1)CC2 (centres undefined) | 31.6µM* | 5.7% | 14.1µM* | -3.5%[46.1 µM] | u | u | u
CCOC(=O)C1CCCN(C(=O)c2cc(-c3ccco3)nc3ccccc23)C1 (centres undefined) | x | x | 28.2µM* | x | x | x | 18.2*
C(=N\Nc1nc2ccccc2[nH]1)/c1c[nH]c2ccccc12 | u | 7.0% | -4.8% | -12.8% | -29.7% | 8.3% | x
CCOC(=O)c1cnc2cc(C)nn2c1-c1ccccc1 | 28.1% | -1.1% | 39.8µM* | -4.9%[46.1 µM] | 3.7% | -29.9%[38.3 µM] | 14.5*
Cc1ccc(S(=O)(=O)N2[C@@H](c3ccc(C(C)(C)C)cc3)C(C(=O)O)=CC[C@H]2c2ccc(C(C)C)cc2)cc1 | x | x | 14.1µM* | x | x | x | 12.9*
N#Cc1c(NC(=O)c2ccccc2Cl)n(Cc2ccccc2)c2nc3ccccc3nc12 | -28.1% | 8.9% | u | -8.8% | u | 9.2% | x
COc1cc(C(=O)O/N=C2/C=C(C)C(=O)C=C2C)cc(OC)c1OC | 5.6% | 2.0% | 0.2% | -31.3% | 3.4% | -3.5% | x
CCNc1ncc2nc(-c3ccc(F)cc3)c(=O)n(Cc3ccc(F)cc3)c2n1 | 10.4% | x | -17.4% | x | x | -9.0% | x

Source: PubChem BioAssay (National Center for Advancing Translational Sciences (NCATS))
